NSD2 HMT inh: blocks human histone methyltransferase NSD2. O96028. NSD2 peptide methylation, AlphaScreen, 120 min. inhibition, % at 12.5 µM. 0.54% of 310,000 active; in the data active means inhibition above about 50%
CASP6 VEID inh: inhibitors of human caspase-6; purified caspase-6, Z-VEID-R110 cleavage fluorescence; P55212; 0.53% of 350,000 active; inhibition, % at 12.5 µM;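 active means mean inhibition across replicates at least about 35%, with every replicate also reaching that limit, limit read from the data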;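 further: 0% = median of neutral control wells and 100% = no fluorescence left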
Target sequence (P55212 24-179 limits assumed): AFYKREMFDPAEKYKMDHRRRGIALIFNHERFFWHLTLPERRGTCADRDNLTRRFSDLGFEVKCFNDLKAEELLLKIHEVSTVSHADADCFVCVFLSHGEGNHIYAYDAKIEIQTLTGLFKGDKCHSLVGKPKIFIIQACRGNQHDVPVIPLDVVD
Target sequence (P55212 194-293 limits assumed): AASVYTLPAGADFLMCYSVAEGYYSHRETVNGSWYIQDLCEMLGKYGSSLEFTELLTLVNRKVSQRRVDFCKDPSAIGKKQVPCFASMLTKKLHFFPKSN
N-glyco inh: N-linked glycosylation inhibition; D54 ERlucT glycosylation luciferase reporter, 24 h; percent of 100 nM tunicamycin response; reporter increase, % at 12.5 µM; 0.23% of 360,000 active;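 active means mean luciferase reporter signal, scaled so untreated is 0 and the glycosylation-blocking control 100, at or above a set limit in every replicate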;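 further: luciferase carries N-glycosylation sites so blocking glycosylation raises the light; 0% = median of neutral control wells and 100% = median of 100 nM tunicamycin wells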
Keap1-Nrf2 PPI: Keap1-Nrf2 (human) interaction inhibition | 0.15% of 340,000 active | Q14145 | inhibition, % at 9.4 µM | Keap1 Kelch-Nrf2 peptide fluorescence polarization, 1536-well; in the data active means inhibition above about 12%;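 further: human Keap1 Kelch domain with fluorescein labeled Nrf2 9mer peptide probe; 0% = neutral control wells and 100% = peptide positive control; higher means more block of Keap1 binding to Nrf2 peptide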
HDAC3 inhib: inhibitors of human histone deacetylase 3; O15379; recombinant HDAC3, fluorogenic peptide/trypsin coupled, fluorescence; inhibition, % at 8.3 µM; 0.15% of 320,000 active; in the data active means inhibition above about 26%, passing the limit was not always enough
C-LANA FP: blocks KSHV LANA C-terminal domain binding to DNA | 0.078% of 340,000 active | MBP-C-LANA/FAM-LBS DNA binding, fluorescence polarization | inhibition, % at 9 µM;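 active means highest replicate inhibition at or above 60% at 9 µM, even if other replicates fall short; inactive means all replicates below 60% inhibition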;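 further: 0% = neutral control wells and 100% = 4 µM acridine orange control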
Keap1 Kelch bind: binders of human Keap1 Kelch domain; shares compounds with Keap1-Nrf2 PPI; AID 651823; 8% of 400 active; max delta Tm, degrees C; Keap1 Kelch thermal shift, delta Tm; active compounds read high; in the data active means max delta Tm above about 0.48 degrees C
Dye-only ctr: counter-screen for Keap1 thermal shift hits: dye-only artifacts | shares compounds with Keap1-Nrf2 PPI | Sypro Orange dye-only thermal melt, no protein, delta Tm; top dose 26 µM | delta Tm, degrees C (test concentration not listed) | 140 tested, under 10 active | AID 651858;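 active means at highest dose tested, delta Tm positive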
CASP1 counter: caspase-1 (human) inhibition counter-screen; AID 743289; shares compounds with CASP6 VEID inh; 100 tested, under 10 active; activity change, negative = inhibition, % at 35 µM; purified caspase-1, Z-YVAD-R110 cleavage fluorescence;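 active means compounds lowering fluorescence whose fitted half-maximal concentration is no more than twice their top tested dose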
Target sequence (P29466 whole entry, looked up): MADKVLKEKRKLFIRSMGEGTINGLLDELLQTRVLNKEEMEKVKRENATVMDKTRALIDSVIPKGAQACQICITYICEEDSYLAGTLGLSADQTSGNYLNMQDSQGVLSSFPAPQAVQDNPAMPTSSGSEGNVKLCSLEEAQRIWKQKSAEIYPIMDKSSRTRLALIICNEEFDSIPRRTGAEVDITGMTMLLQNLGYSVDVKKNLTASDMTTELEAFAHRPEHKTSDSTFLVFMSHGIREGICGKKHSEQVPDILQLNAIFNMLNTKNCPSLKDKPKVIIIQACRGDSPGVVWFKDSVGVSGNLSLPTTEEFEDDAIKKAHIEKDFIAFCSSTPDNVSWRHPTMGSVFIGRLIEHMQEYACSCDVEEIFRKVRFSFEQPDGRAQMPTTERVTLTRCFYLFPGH
AlphaScreen art: AlphaScreen assay artifact in NSD2 counter-screen; shares compounds with NSD2 HMT inh; AlphaScreen artifact counterscreen, preloaded methylated H4 peptide; AC35, µM (highest dose often 10 µM), without a hit: top-dose activity change, negative = signal loss; 9.4% of 1,500 active; call rule not given here
* hit, by the source's call; · = no result given. Shown are actives, neighbours in structure and some others; about 1.1% of the full set was active somewhere.

SMILES | NSD2 HMT inh | CASP6 VEID inh | N-glyco inh | Keap1-Nrf2 PPI | HDAC3 inhib | C-LANA FP | Keap1 Kelch bind | others
COc1cc(C#Cc2c(C=O)n(C)c3ccccc23)cc(OC)c1 | · | -3 | 2 | 30* | -1 | 12 | -0.17
COCCCN1C(=O)c2ccc(C(=O)Nc3ccc(C)cc3C)cc2C1=O | -2 | 0 | 2 | 39* | 0 | 2 | -0.14
O=C(NC1(O)C(=O)c2ccccc2C1=O)c1c(Cl)cccc1Cl | 111* | 39* | 1 | 19* | -5 | · | -0.07 | Dye-only ctr=-24;AlphaScreen art=1%
CCCCn1c(=O)[nH]c2nc3cc(N)ccc3nc2c1=O | 110* | -1 | 8 | 50* | 5 | 84 | -0.04 | Dye-only ctr=-28;AlphaScreen art=1%
C[C@H](NC(=O)C[C@H]1C=C[C@@H](NC(=O)C2CCC2)[C@@H](CO)O1)c1ccccc1 | · | -1 | · | · | · | · | ·
CN(C)c1ccc(/C=N/NC(=O)CCC(=O)NCc2ccccc2)cc1 | 3 | · | 4 | 53* | -8 | 5 | -0.19
CCCCNc1c2c3c(cccc3n(C)c1=O)C(=O)c1ccccc1-2 | · | · | 6 | 58* | 15 | 71* | 0.25
CN1CC=C2C(C#N)=C(N)C(C#N)(C#N)[C@H](c3ccoc3)[C@H]2C1 | · | · | 3 | 27* | -13 | 58 | -0.08
CC1=C(C#N)c2nc(N)c(C#N)c(C)c2/C1=C\c1ccc(-c2ccccc2C(=O)O)o1 | 82* | 54* | 1 | 92* | · | 17 | 2.3* | AlphaScreen art=-12%
N#C[C@@H]1[C@H](c2ccccc2C2=CCCCC2)[C@@H](CO)N1C(=O)NC1CCCCC1 | · | -1 | · | · | · | · | ·
COc1ccc(CN(C)C[C@H]2Oc3ccc(NC(=O)Cn4cnnn4)cc3CC(=O)N([C@H](C)CO)C[C@H]2C)cc1 | · | -2 | · | · | · | · | ·
O=C(NCc1nnc(SCC(=O)N2CCc3ccccc32)o1)c1ccco1 | -3 | 0 | 5 | -6 | · | 1 | ·
CN1/C(=C\C=C(C#N)C#N)C(C)(C)c2ccccc21 | 2 | -9 | 2 | 45* | -5 | 165 | 0
Cc1[nH]nc(S(=O)CC(=O)O)c1[N+](=O)[O-] (stereo unspecified) | -5 | 41* | -4 | 0 | 5 | 3 | · | CASP1 counter=9
CC(=O)Nc1c(N)c2ccccc2oc1=O | 14 | 2 | 2 | 14* | -6 | 5 | -0.16 | Dye-only ctr=-26
O=C(Cc1cccnc1)N[C@H]1CC[C@H](CCNS(=O)(=O)c2ccccc2Cl)O[C@@H]1CO | · | -1 | · | · | · | · | ·
COCCN(C(=O)COC(=O)/C=C/c1ccc(C)o1)c1c(N)n(Cc2ccccc2)c(=O)[nH]c1=O | -2 | 4 | 1 | -1 | -4 | 0 | ·
COc1ccc(OC)c(C(=O)c2coc3ccc(O)c(CN(C)C)c23)c1 | 0 | 2 | -1 | 19* | 4 | 9 | -0.11
COc1cc2c3nnc(-c4ccc(F)cc4)c-3cn(Cc3ccccc3F)c2cc1OC | -2 | -7 | -17 | 17* | · | 32 | -0.19
CNC(=O)C1CC(=O)N(c2ccc(OCC(=O)Nc3ccc(F)cc3)cc2)C1 (stereo unspecified) | · | 1 | 0 | 30* | · | 15 | -0.09 | Dye-only ctr=-26
O=C(Nc1ccc(F)cc1)N1C[C@@H]2[C@H](c3ccccc31)[C@@H](CO)N2C(=O)c1ccccc1 | · | 0 | · | · | · | · | ·
O=C(c1cccc(-n2cccc2)c1)N1CCN(S(=O)(=O)c2ccccc2)CC1 | · | 51* | -2 | 4 | -2 | 18 | · | CASP1 counter=3
CC(C)CC(=O)N1CCC(O)(CS(=O)(=O)Cc2ccc(Cl)cc2)CC1 | · | · | -1 | -2 | 3 | -1 | ·
COc1ccc(NC(=O)Nc2ccccc2F)c(C)c1 | -2 | 0 | 1 | -4 | 0 | 0 | ·
COCCCN1C(=O)c2ccc(C(=O)Nc3ccccc3OC)cc2C1=O | 0 | · | 1 | -3 | 2 | 1 | ·
SMILES | NSD2 HMT inh | CASP6 VEID inh | N-glyco inh | Keap1-Nrf2 PPI | HDAC3 inhib | C-LANA FP | Keap1 Kelch bind | others
N/C(Cc1cccc2ccccc12)=N\O | 0 | 3 | 3 | 17* | 1 | · | -0.14 | Dye-only ctr=-22
O=C(/C(=C/c1ccc(Cl)cc1)c1nc2ccccc2[nH]1)c1cccs1 | · | · | -9 | 0 | 4 | 0 | ·
COc1ccc(-c2ccc([C@H]3[C@H]4CN(C(=O)C5CCOCC5)CC(=O)N4[C@H]3CO)cc2)cc1 | · | 0 | · | · | · | · | ·
CCCc1cn([C@H]2C[C@@H]3O[C@H](CO)CC[C@@H]3O[C@@H]2CCc2ccc(C#CCc3ccccc3)cc2)nn1 | · | -2 | · | · | · | · | ·
CNC[C@@H]1Oc2ncc(-c3ccc(C)cc3)cc2C(=O)N([C@H](C)CO)C[C@@H]1C | · | 2 | · | · | · | · | ·
O=C(c1ccccn1)N1CC[C@H]2[C@H](CO)Nc3ccc(C#Cc4ccccc4)cc3[C@H]21 | · | 2 | · | · | · | · | ·
O=C(O)COc1ccc2nsnc2c1Cl | -1 | · | 1 | -3 | -17 | 0 | ·
O=c1c(Cl)c(Nc2cccc(Cl)c2)cnn1-c1nc2ccccc2s1 | 0 | · | -15 | -6 | -4 | 1 | ·
C[C@H](CO)N1C[C@H](C)[C@H](CN(C)S(=O)(=O)c2ccccc2)Oc2ccc(NC(=O)CCCCCC(=O)Nc3ccccc3N)cc2C1=O | · | 0 | · | · | · | · | ·
O=c1c(CO)cc(CO)cc(CO)c1O | 0 | 71* | 1 | -7 | 3 | 3 | · | CASP1 counter=0
O=C(CCCN1C(=O)/C(=C\c2ccco2)SC1=S)Nc1ccc(O)cc1C(=O)O | 104* | · | -1 | 28* | -4 | 109* | 0.33 | Dye-only ctr=-28;AlphaScreen art=-14%
COc1cccc(S(=O)(=O)N(C)C[C@H]2Oc3ncc(C#CCN(C)C)cc3C(=O)N([C@@H](C)CO)C[C@H]2C)c1 | · | -12 | · | · | · | · | ·
N/C(=N/OC(=O)c1ccc(Cl)cc1)c1ncc([N+](=O)[O-])s1 | -1 | -1 | 3 | 22* | -7 | 10 | -0.1 | Dye-only ctr=-28
c1ccc2[nH]c3cc4ncnc4cc3nc2c1 | 19 | 69* | 26* | 35* | 1 | 75* | 0
